697 NFkB inh – inhibitors of the PMA/ionomycin-induced NF-kB reporter in 697 B cells. AID 435022. 330,000 compounds, 0.33% hits. 697 B-cell NF-kB luciferase reporter, 16 h. inhibition, % at 4 µM; in the data active means inhibition above about 35%
Gli-Sufu block – antagonists of Gli-Sufu signaling; Sufu-KO-LIGHT fibroblasts, Gli luciferase reporter luminescence; inhibition, % at 5 µM; 340,000 compounds, 0.74% hits; AID 588413;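 active means inhibition above about 55%, limit read from the data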;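 further: 0% = DMSO-treated cells and 100% = wells with medium but no cells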
aSyn UTR inh – 5' untranslated region of α-synuclein, MLPCN primary screen | alpha-synuclein 5'UTR reporter, inhibitor activity | inhibition, % (tested at 7.5 µM) | 300,000 compounds, 0.82% hits; in the data active means inhibition above about 60%;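 further: H4 neuroglioblastoma cells stably carrying SNCA 5'UTR luciferase fusion; 0% = DMSO wells and 100% = positive control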
Jurkat NFkB inh – inhibitors of the PMA/ionomycin-induced NF-kB reporter in Jurkat cells | PMA/ionomycin-induced NF-kB luciferase reporter, luminescence | inhibition, % at 4 µM | 330,000 compounds, 0.53% hits | AID 435003; in the data active means inhibition above about 50%
Mdm2 MdmX PPI – disrupts the human Mdm2-MdmX interaction | O15151+Q00987 | SaOS-2 split-luciferase Mdm2/MdmX complementation, luminescence | inhibition, % at 8 µM | 330,000 compounds, 3% hits;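 active means inhibition of at least 50% at 8 µM in the primary screen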
Target sequence (O15151 whole entry, looked up): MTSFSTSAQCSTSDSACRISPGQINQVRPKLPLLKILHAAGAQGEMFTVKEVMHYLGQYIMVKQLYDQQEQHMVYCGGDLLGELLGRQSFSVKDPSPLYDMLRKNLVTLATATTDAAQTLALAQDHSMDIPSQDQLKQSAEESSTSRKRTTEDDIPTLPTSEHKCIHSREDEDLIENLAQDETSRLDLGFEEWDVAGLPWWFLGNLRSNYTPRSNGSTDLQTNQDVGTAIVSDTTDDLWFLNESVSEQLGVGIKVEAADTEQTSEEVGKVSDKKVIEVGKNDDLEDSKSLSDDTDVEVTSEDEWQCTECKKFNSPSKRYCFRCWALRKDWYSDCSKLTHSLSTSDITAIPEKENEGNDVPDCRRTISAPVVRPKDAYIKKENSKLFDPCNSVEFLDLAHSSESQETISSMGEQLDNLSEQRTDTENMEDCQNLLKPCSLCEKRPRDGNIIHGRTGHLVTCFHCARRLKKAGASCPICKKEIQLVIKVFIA
Target sequence (Q00987 whole entry, looked up): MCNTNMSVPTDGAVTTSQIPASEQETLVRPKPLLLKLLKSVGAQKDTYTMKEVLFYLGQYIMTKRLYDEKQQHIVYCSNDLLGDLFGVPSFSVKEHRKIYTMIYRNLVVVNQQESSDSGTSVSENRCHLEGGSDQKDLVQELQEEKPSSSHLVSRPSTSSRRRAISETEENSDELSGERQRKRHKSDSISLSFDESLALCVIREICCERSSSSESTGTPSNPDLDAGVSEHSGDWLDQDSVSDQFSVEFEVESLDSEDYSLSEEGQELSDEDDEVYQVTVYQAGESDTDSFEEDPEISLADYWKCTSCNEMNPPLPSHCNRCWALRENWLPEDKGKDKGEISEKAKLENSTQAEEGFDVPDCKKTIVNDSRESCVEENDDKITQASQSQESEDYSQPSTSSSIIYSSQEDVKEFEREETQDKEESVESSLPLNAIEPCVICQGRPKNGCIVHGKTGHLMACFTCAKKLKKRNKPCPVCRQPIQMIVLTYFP
CSC inhib – cancer stem cell inhibition; cancer stem cell-like cells viability, luminescence; inhibition, % at 7.5 µM; 300,000 compounds, 1.1% hits; AID 2717; in the data active means inhibition above about 75%; tested in HMLE shEcad cells
The depositor's hits bear a star; / = not tested or not shown. A selection: hits, their analogues and other compounds. The true share with any hit is near 4.5%.

SMILES | 697 NFkB inh | Gli-Sufu block | aSyn UTR inh | Jurkat NFkB inh | Mdm2 MdmX PPI | CSC inhib
C=CCn1c(O)c(N=Nc2ccccc2O)c2ccccc21 | -4.1 | 1.4 | / | -20.0 | 30.4 | 96.2*
COc1ccccc1NC(=O)Nc1ccncc1 | 1.6 | -11.1 | -50.7 | -6.1 | -9.2 | -13.2
CCc1c(C2(O)CCCCC2)[nH]c2cc(C(F)(F)F)ccc12 | -21.2 | 5.5 | -6.0 | -4.1 | 45.1 | 129.8*
Cn1c(C(=O)NCCCN2CCOCC2)cc2c(=O)n(C)c3ccccc3c21 | 4.3 | 3.8 | -28.6 | -13.8 | 0.2 | 10.9
COc1ccc(N/N=C(/C(C)=O)N2CCCc3ccccc32)cc1 | 0.3 | -1.7 | -7.7 | -3.7 | 11.4 | 88.4*
Cc1cc(N/N=C/c2ccc3c(c2)OCO3)nc2ccccc12 | -103.5 | -50.2 | -180.0 | -60.5 | -110.8 | 20.4
CCOc1ccc(N2C(N)=NC(N)=NC2(C)C)cc1 | -19.6 | 3.8 | 66.2* | 18.8 | 8.9 | 0.7
COc1ccc(C2=NN(C(=O)COc3ncnc4ccccc34)C(c3ccco3)C2)cc1 (stereo not drawn) | 0.2 | 6.9 | 64.0* | 4.6 | 35.0 | -0.6
Cc1c(O)cc2c(c1O)C(=O)CC(c1ccccc1)O2 (stereo not drawn) | -10.5 | / | -24.8 | -20.7 | -5.3 | 76.8*
CCn1c(C)nc2cc(C(=O)N/N=C/c3cccc(OC)c3O)ccc21 | -9.1 | 17.8 | 47.1 | -10.0 | 34.8 | 109.0*
S=C(Nc1ccc(Nc2ccccc2)cc1)NC1CCCCCC1 | -35.8 | 0.3 | -33.0 | -11.0 | 39.5 | 78.1*
CCN(CC)CCOC(=O)c1ccc(NC(=O)c2ccc(Cl)c(S(=O)(=O)N3CCCCCC3)c2)cc1 | -65.7 | -1.0 | -18.9 | 29.8 | 32.1 | 76.9*
CCOC(=O)/C(=C\c1ccc(OC(F)F)cc1)C1=Nn2c(nnc2-c2ccc(Cl)cc2)SC1 | / | 56.0* | 46.7 | / | / | 99.7*
CCC(C)n1ncn(-c2ccc(N3CCN(c4ccc(OCC5COC(Cn6cncn6)(c6ccc(Cl)cc6Cl)O5)cc4)CC3)cc2)c1=O (stereo not drawn) | -16.2 | 26.2 | 100.0* | -0.7 | 28.7 | 47.5
Cc1cc(NC(=O)/C=C/c2ccc(Cl)cc2)no1 | -112.7 | -59.6 | -77.7 | 21.1 | -11.8 | 78.1*
O=C(Nc1cccc(Cl)c1)c1cccc(N2C(=O)C3CC=CCC3C2=O)c1 (stereo not drawn) | -7.6 | -5.6 | -6.9 | 14.4 | -1.1 | -10.5
Cc1ccc(-c2nc3ccccc3[nH]2)cc1NC(=O)c1ccc2c(c1)OCO2 | -5.7 | 6.7 | -12.7 | -10.0 | 15.8 | -9.0
O=C(NCCCn1ccnc1)c1cc(-c2cccc(O)c2)on1 | -17.2 | 8.2 | -64.6 | -40.6 | 6.0 | -6.7
O=C(CSCc1ccccc1Br)N/N=C/c1ccc2c(c1)OCO2 | 8.9 | 6.7 | -13.0 | 16.1 | 27.5 | 17.7
CNc1nc2cc([N+](=O)[O-])c([N+](=O)[O-])cc2nc1NC | / | 84.2* | 9.1 | / | / | 3.6
COc1cccc(C(=O)C(C#N)=C(SC)SC)c1 | -18.3 | 7.8 | -47.4 | 10.6 | 34.5 | 82.8*
CCN1C(=O)/C(=C\c2ccncc2)SC1=Nc1ccc(C)c(C)c1 | -13.3 | 12.5 | 47.8 | -1.1 | 24.7 | 84.5*
CCSc1nc(-c2ccc(OC)cc2)cc(-c2ccccc2)c1C#N | 17.0 | 1.3 | 21.6 | 5.2 | 20.5 | -6.8
COc1cccc(N2C(N)=NC(N)=NC2(C)C)c1 | -78.6 | 0.7 | 95.9* | 16.5 | -16.2 | 1.0
CCOC(=O)c1ccc(-n2cc(C(=O)c3cccnc3)nn2)cc1 | / | 31.0 | -25.7 | / | / | -0.9
SMILES | 697 NFkB inh | Gli-Sufu block | aSyn UTR inh | Jurkat NFkB inh | Mdm2 MdmX PPI | CSC inhib
CCOC(=O)C(=O)NCC(c1cccs1)S(=O)(=O)c1ccc(C)cc1 (stereo not drawn) | -23.7 | 0.1 | 3.4 | 8.0 | -4.8 | -10.9
CCCSc1ccc2nc(-c3ccccc3)cn2c1 | -171.9 | 18.7 | 110.9* | -47.1 | 20.3 | 51.6
CC1(C)N=C(N)N=C(N)N1c1ccc(OCCCOc2ccccc2)c(Cl)c1 | / | 3.0 | 78.3* | / | / | 84.6*
COc1ccc(OC)c(-c2csc(NC(=O)Cc3cccs3)n2)c1 | 11.7 | -3.7 | -39.6 | 1.3 | 26.7 | 37.4
CCN1CSC(=S)N(Cc2ccccc2)C1 | 6.8 | 62.5* | -23.5 | -6.5 | 40.2 | 18.3
CN(C)c1ccc(CNc2ncnc3sccc23)cc1 | -25.2 | 62.7* | -7.3 | 5.1 | -12.4 | -1.7
CN1CCN(C(c2ccccn2)c2cc(Cl)c3cccnc3c2O)CC1 (stereo not drawn) | -11.5 | -6.8 | -15.5 | 0.3 | 49.4 | 62.2
C=C(C)CNC(=S)NNC(=O)CCn1c2cc(Cl)ccc2c2ccc(Cl)cc21 | 4.3 | -2.9 | -5.9 | -10.9 | 13.4 | 45.6
